Compound activity as filed in PubChem BioAssay.
SMN2 splice up = increases expression of the SMN2 splice variant | Potency, µM (titrated, usually from 46.1 µM), inactives show at the highest dose activity change, positive = activation, actives largely listed as activators | 2.8% of 210,000 active | AID 1458 | HEK293 SMN2-luciferase splicing reporter, luminescence, 30-36 h; also: % of control where 0% means no effect; nearly all actives have a fitted effect of over 55% in size
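HEK293 cells carry an SMN2 minigene-luciferase reporter in which exon 7 inclusion puts luciferase in frame. Cells were seeded at 2000 cells/well, attached for 10-12 hours, then exposed to compounds for 30-36 hours at 37C before ONE-Glo luminescence.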
Rab9 prom act = activates the Rab9 promoter; Huh7 Rab9 promoter-luciferase reporter, luminescence, 24 h; Potency, µM (doses to about 9.22 µM), without a hit: at the top dose activation, negative = inhibition, hits mostly activators; 2.8% of 320,000 active; AID 485297; also: % of control where 0% means no effect; nearly all actives have a fitted effect of over 60% in size
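Measured in stably transfected Huh7 cells bearing a Rab9 promoter–luciferase construct: 24 h compound treatment at 37 °C, followed by luminescence detection.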
ELG1 genotox = inducers of genotoxicity in HEK293T ELG1-luciferase cells. Potency, µM (doses to about 46 µM), without a hit: at the highest dose activity change, positive = activation, usual class: activators. HEK293T ELG1-luciferase reporter, luminescence, 16 h. 1.3% of 330,000 active; also: % of control where 0% means no effect; nearly all actives have a fitted effect of over 60% in size
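After overnight (16 hr) compound treatment at 37 °C, ELG1-luciferase HEK293T cells were lysed with ONE-Glo; luminescence quantified 30 min later at room temperature.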
NPC1 prom act = NPC1 promoter activation; Huh7 NPC1 promoter luciferase reporter, 24 h; Potency, µM (titrated, usually from 9.22 µM), inactives show top-dose activation, hits mostly activators; 2.4% of 320,000 active; AID 485313; also: % of control where 0% means no effect; nearly all actives have a fitted effect of over 60% in size
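Huh7 reporter cells (NPC1 promoter driving luciferase) are dosed with compound for 24 h at 37 °C, 5% CO2; luciferase detection reagent is then added and luminescence measured after 10 min at ambient temperature.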
FLuc counter = inhibits or activates purified firefly luciferase, miR-21 counter-screen; purified FLuc, Km substrates, luminescence inhibition; P08659; 6.9% of 360,000 active; Potency, µM (highest dose often 57.5 µM), for inactives: at the top dose activity change, negative = inhibition, most hits filed as inhibitors; AID 588342;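 also: plate controls were vehicle for no effect and reference inhibitor for full effect; nearly all actives have a fitted effect of over 55% in size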
Target sequence (P08659 whole entry, looked up): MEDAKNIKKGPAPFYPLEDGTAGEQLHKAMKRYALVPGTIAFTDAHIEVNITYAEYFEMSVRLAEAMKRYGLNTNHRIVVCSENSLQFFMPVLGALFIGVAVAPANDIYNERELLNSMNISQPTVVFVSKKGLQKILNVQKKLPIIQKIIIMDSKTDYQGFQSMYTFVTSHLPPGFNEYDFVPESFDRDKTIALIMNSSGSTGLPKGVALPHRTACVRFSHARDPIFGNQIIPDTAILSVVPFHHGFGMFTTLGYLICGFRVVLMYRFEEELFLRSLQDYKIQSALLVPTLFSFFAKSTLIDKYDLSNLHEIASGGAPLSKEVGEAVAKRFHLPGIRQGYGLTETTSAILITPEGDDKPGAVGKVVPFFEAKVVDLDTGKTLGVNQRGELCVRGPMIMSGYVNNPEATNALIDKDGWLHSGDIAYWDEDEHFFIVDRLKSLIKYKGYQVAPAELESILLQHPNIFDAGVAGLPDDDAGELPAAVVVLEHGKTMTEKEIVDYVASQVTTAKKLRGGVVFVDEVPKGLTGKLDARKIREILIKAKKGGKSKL
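Purified P. pyralis luciferase (10nM final) with 10uM D-luciferin and 10uM ATP (Km levels) in 50mM Tris acetate pH 7.5, 10mM Mg acetate, 0.01% Tween-20, 0.05% BSA; qHTS 6-point titration, ~60 µM downward; luminescence read.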
ELG1 repair inh = inhibitors of ELG1-dependent DNA repair in HEK293T cells | HEK293T ELG1-luciferase reporter, luminescence, 16 h; DNA damage induced by 5-fluorouridine | Potency, µM (top dose mostly 46.1 µM), inactives show at the top dose activity change, negative = inhibition, actives largely listed as inhibitors | 2.3% of 330,000 active; also: % is scaled to controls: 0 for no effect and ±100 for the full control effect; nearly all actives have a fitted effect of over 55% in size
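HEK293T cells expressing luciferase-tagged ELG1 (2,000/well) received 5-Fluorouridine plus compound or DMSO for 16 hr at 37 °C. Luciferase was read by ONE-Glo luminescence after 30 min at room temperature.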
An asterisk follows results filed as active; ? = inconclusive; nt = no result given; [ ] = another dose, or the depositor's remark. This is a sample that favours compounds with a hit; in the whole collection about 9.2% have one here. Calls follow the shape of the dose curve; as a rule, active = well fitted curve in the direction sought with a large enough effect; inconclusive = small, poorly fitted or top-dose-only effect, or another doubt; inactive = no such curve, though single readings can be large; an effect the other way counts as inactive or inconclusive. Potency is read from the fitted curve at half-maximal effect.

SMILES	SMN2 splice up	Rab9 prom act	ELG1 genotox	NPC1 prom act	FLuc counter	ELG1 repair inh
Cc1ccccc1C(=O)Nc1ccc2c(c1)C(=O)NC2=O	nt	0%	4%	0%	-2%	24%
COc1ccccc1Nc1nnc(SCC(=O)N2CCCC2=O)s1	-26%	-7%	17%	2%	9.5µM*	10%
Cc1ccc(C(=O)NCCn2cc(SCC(=O)Nc3nnc(C)s3)c3ccccc32)cc1	-55%	26%	?	-3%	17µM*	?
O=C(Cn1cnc2ccccc2c1=O)c1ccc2c(c1)OCCO2	11µM*	1.3µM*	?	2µM*	6µM*	?
O=C(Nc1cccc([N+](=O)[O-])c1)c1ccc2nsnc2c1	nt	-1%	-1%	-1%	-27%	2%
COc1ccc2c(=O)c(-c3ccc4c(c3)OCO4)coc2c1	11µM*	0.4µM*	2.9µM*	0.35µM*	0.67µM*	?
CCCCOc1ccc(C(=O)Nc2cccc(-n3cnnn3)c2)cc1OC	nt	-1%	-2%	-1%	-1%	2%
O=C(c1ccccc1)c1ccc(COC(=O)c2cnccn2)cc1	4%	-1%	6%	0%	24µM*	0%
C/C(=N\NC(=O)c1ccc2c(c1)OCCO2)c1ccccc1	nt	3%	0.33µM*	?	0.38µM*	?
CC(C)Cc1nc2oc3c(NCC(C)O)ncnc3c2c2c1CCCC2 (stereo not drawn)	nt	7%	-7%	-4%	?	15µM*
CCOc1ccc(NC(=O)NCc2ccc3c(c2)OCO3)cc1	nt	17%	3%	0%	0%	-3%
CN(C(=O)COC(=O)c1ccc(Cl)c(S(=O)(=O)N2CCCCC2)c1)C1(C#N)CCCCC1	nt	-8%	0%	-2%	-15%	-5%
O=C(CCc1nnc(-c2ccsc2)o1)N1CCc2c(Cl)cccc2C1	nt	?	?	19%	17µM*	?
Clc1ccccc1OCCn1cnc2ccccc21	-19%	?	?	27%	17µM*	?
COc1cc(NS(=O)(=O)c2cnc(N)nc2)cc(OC)c1	nt	nt	nt	nt	3%	nt
COc1ccccc1C(=O)Nc1cccc(SC)c1	21%	16%	?	-2%	17µM*	?
Cc1ccc(OCC(=O)Nc2nnc(SCc3cc(=O)n4cccc(C)c4n3)s2)cc1	nt	nt	nt	nt	-14%	nt
Cc1cc(=O)n2nc(N3CCC(C(=O)Nc4ccc(C(C)C)cc4)CC3)sc2n1	-8%	nt	nt	nt	-11%	nt
OCCCNC(=S)Nc1ccc2nc(-c3ccccn3)c(-c3ccccn3)nc2c1	-1%	1%	3%	-6%	-1%	12%
CCOc1cc([N+](=O)[O-])cc2c1C(=O)Nc1ccccc1O2	-18%	-4%	0%	-3%	-8%	7.3µM*
COc1ccc(CN(C)C(=O)C(Cc2ccccc2)NC(=O)c2ccccc2)c(OC)c1 (stereo not drawn)	nt	9%	-33%	8%	2%	?
O=C(NC(=S)Nc1ccc(S(=O)(=O)N2CCCC2)cc1)c1cccs1	20%	-4%	5%	6%	-11%	?
CCOc1ccc(/C=C/C(=O)Oc2ccccc2)cc1	nt	12%	5%	-4%	1.5µM*	6%
CN1CCCN(C(=O)c2ccccc2Cl)CC1	nt	4%	-2%	-3%	-2%	1%
Cc1ccc(/C=N/N2C(=O)c3ccccc3NC2c2ccc(C)cc2)cc1 (stereo not drawn)	13µM*	?	?	26%	?	?
SMILES	SMN2 splice up	Rab9 prom act	ELG1 genotox	NPC1 prom act	FLuc counter	ELG1 repair inh
COCCn1c(C)cc(C(=O)CSc2cc(C)c3ccccc3n2)c1C	-14%	11%	1%	1%	13µM*	-22%
COc1ccccc1-n1nnnc1SCC(=O)N1CCCC1=O	nt	9%	1%	-8%	2%	?
Clc1ccc(-c2noc(-c3cccnc3NCc3ccco3)n2)cc1	nt	nt	nt	nt	-14%	nt
O=C(O)CCCC(=O)Nc1ccc(N2CCCC2)cc1	-12%	6%	1%	4%	15µM*	10%
COc1cc(OC)cc(C(=O)NCC(=O)OCc2nc3ccccc3s2)c1	nt	?	?	14%	9.5µM*	?
C=CCc1cccc(C=NNC(=O)CN2CCN(Cc3ccccc3)CC2)c1O	nt	-33%[46.1 µM]	nt	-13%[46.1 µM]	nt	nt
Cc1ccc(/C=N/NC(=O)c2cc(-c3ccc(C)o3)[nH]n2)cc1	nt	0%	-2%	-1%	?	?
COc1ccc(CNC(=O)COC(=O)c2n[nH]c3ccccc23)cc1	-10%	-1%	-2%	-3%	6%	-21%
CCOC(=O)c1c(C)[nH]c(N=Nc2ccc(OC)cc2)c1C	nt	?	?	3.5µM*	7.6µM*	?
CC(=O)c1c(C)[nH]c(C(=O)OCC(=O)Nc2ccc(Cl)cc2[N+](=O)[O-])c1C	-77%	-12%	3%	-26%	0%	3.7µM*
C=CCCCCCCCCc1nc(SCC(C)=O)n[nH]1	nt	-1%	-4%	-3%	0%	23µM*
COc1cccc(C(=O)Nc2ccc(N(C)C)cc2)c1OC	11µM*	1.4µM*	?	2.8µM*	5.4µM*	?
O=C(Nc1nnc(-c2ccco2)o1)c1ccc2ccccc2c1	-1%	-4%	?	2%	?	?
COc1ccccc1NC(=O)COC(=O)CNC(=O)c1ccc(OC)c(OC)c1	5µM*	21%	18µM*	14%	-1%	?
COc1ccc(-c2c[n+]3c(n2-c2ccccc2)CCCCC3)cc1	-58%	-19%	-7%	-19%	2%	?
Cc1ccc(-c2nc(CNC(=O)c3cc(C)on3)cs2)cc1	nt	-8%	-1%	-1%	0%	-17%
N#Cc1ccc(C(=O)Nc2ccn(-c3ccccc3)n2)cc1	-53%	-11%	-7%	-1%	?	23µM*
Cc1ccc(-c2ccc(=O)n(CC(=O)Nc3ccc(C(C)C)cc3)n2)cc1	-2%	nt	nt	nt	?	nt
O=C(/C=C/c1ccc(O)cc1)c1ccccc1O	-115%	nt	nt	nt	nt	nt
COc1cc(/C=N/Nc2ccc(C(=O)O)cc2)cc(OC)c1OC	nt	2µM*	16µM*	1.6µM*	11µM*	?
CCc1ccc(NC(=O)N2CCOc3ccc(Cl)cc32)cc1	nt	nt	nt	nt	-17%	nt
COc1ccc(Nc2nc(N)nc(CSC(=S)N3CCCCC3C)n2)cc1 (stereo not drawn)	nt	18%	2%	-6%	?	-18%
CN(C)CC(CCC(CN(C)C)C(O)(c1ccccc1)c1ccccc1)C(O)(c1ccccc1)c1ccccc1 (stereo not drawn)	nt	-9%	-17%	-3%	2%	18µM*
